The source of these data is PubChem BioAssay (NCI).

Compounds without any hit were thinned out: in the full panel of roughly 83,000, 20% have a hit.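 96-well plates, one dose, 48 hours. Percent growth reported; active if below 10.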 Values without a mark were called inactive. Calls of active or inactive are those of the source.

Assay in all cases: NCI-60 one-dose screen, 48 h (100 = growth as untreated, 0 = no growth, -100 = all killed)
Experiment [1] concerns HCT-15 colon. The note with it: 10 µM unless noted.
The subject of experiment [2] is HT29 colon. The note with it: 10 µM unless noted.
The subject of experiment [3] is SNB-75 CNS. Particulars: 10 µM unless noted.
Experiment [4] relates to SNB-19 CNS. Particulars: 10 µM unless noted.
Experiment [5] deals with U251 CNS. The note with it: 10 µM unless noted.
The test system of experiment [6] is PC-3 prostate. Particulars: 10 µM unless noted.
Experiment [7] relates to SK-MEL-5 melanoma. The note with it: 10 µM unless noted.
The test system of experiment [8] is LOX IMVI melanoma. The note with it: 10 µM.
Experiment [9] has as its system SK-MEL-28 melanoma. The note with it: 10 µM unless noted.

With `COc1cc(C(=O)O)c(O)c(C(C)(C)C)c1`, the growth in experiment [1] was 108%; in experiment [2], 109%; in experiment [3] it was 96.8%; in experiment [4], 98.9%; in experiment [5] it was 95.2%; in experiment [6], 97.6%. The growth in experiment [7] is 96.5%; in experiment [8], 98.8%; in experiment [9], 109%.

Regarding `C=CCS(C)(=O)=O`, the growth in experiment [1] was 102%; in experiment [2], 97.1%; in experiment [3] it was 94.1%; in [4], 101%; in experiment [5] it was 90.4%; in experiment [6] it was 101%. Further, the growth in experiment [7] is 104%; in [8], 103%; in experiment [9], 106%.

In the case of `Cc1ccc(C2CCCCC2)cc1Br`, the growth in experiment [1] was 100%; in experiment [2], 95.8%; in experiment [3], 98.4%; in experiment [4], 95.6%; in experiment [5], 88.1%; in experiment [6] it was 94%. Further, the growth in experiment [7] was 102%; in experiment [8] it was 103%; in experiment [9] it was 101%.

Turning to `Nc1ccn(C2CC(N)C(CO)O2)c(=O)n1` (centres undefined), the growth in experiment [1] was 71.4%; in [2], 81.3%; in experiment [3], 77.6%; in experiment [4], 68.2%; in experiment [5], 80.9%; in [6], 74.8%. For the same compound, the growth is 83.6% in experiment [7], 75.4% in [8] and 118% in experiment [9].

Take `COc1cc(C(=O)N2CCN(c3ccccc3)CC2)c2ccccc2n1`: the growth in experiment [1] is 18.3%; in [2], -19% (active); in experiment [3] it was 20.9%; in [4] it was 28.4%; in [5], 11.1%; in experiment [6] it was 35.5%. The figures for the growth in [7], in [8] and in [9] were 16.8%, 16.5% and 54.6%, respectively.

Regarding `CCCCCC/C=C\CCCCCCCCCc1cc(O)cc(OC)c1O`, the growth in experiment [1] was 3.68% (active); in [2] it was 8.67% (active); in experiment [3], 6.11% (active); in experiment [4], 24%; in experiment [5], 10.2%; in experiment [6], 1.77% (active). In addition, the growth is -29% (active) in experiment [7], -86.3% (active) in [8] and 24% in [9].

`CC(=O)CSc1ncnc2nc[nH]c12`: the growth in [1] was 96.1%; in experiment [2], 104%; in experiment [3], 89.3%; in experiment [4], 99.7%; in experiment [5], 101%; in [6] it was 92.5%. Besides, the growth in experiment [7] is 95.8%; in experiment [9] it was 82.3%.

`CC(=O)OC/C(C)=C\CC(C)COC(C)=O` (centres undefined): the growth in experiment [1] was 98.8%; in [2] it was 113%; in experiment [3], 81.5%; in [4] it was 94.9%; in experiment [5] it was 101%; in experiment [6] it was 93.9%. In addition, the results for the growth in experiment [7], in experiment [8] and in [9] were 104%, 98.8% and 94.6%, respectively.

As to `CCCCCCCCCCCCCCCCOc1ccccc1NC(=O)CC(C)=O`, the growth is 113% in [1]; 97.9% in experiment [2]; 93.2% in experiment [3]; 104% in experiment [4]; 99.3% in experiment [5]; 75.4% in experiment [6]. Moreover, the growth in [7] was 96.2%; in experiment [8], 107%; in experiment [9], 103%.

With `CCCCOC(=O)c1ccccc1O`, the growth is 104% in [1]; 111% in experiment [2]; 85.9% in [3]; 102% in [4]; 100% in [5]; 101% in experiment [6]. Moreover, the growth in [7] was 104%; in [8], 100%; in [9], 113%.

`O=S(=O)(O)c1ccc(O)c(C2CCCCC2)c1`: the growth is 96.6% in [1]; 98.6% in experiment [2]; 77.2% in experiment [3]; 104% in experiment [4]; 96.6% in experiment [5]; 98.5% in [6]. In addition, the growth in experiment [7] is 101%; in experiment [8] it was 105%; in [9], 110%.

For the compound `C#CC(O)c1ccccc1` (centres undefined), the growth in experiment [1] is 103%; in [2] it was 105%; in [3] it was 103%; in experiment [4], 104%; in experiment [5] it was 97.2%; in [6], 97.3%. For the same compound, the growth in [7] is 97.8%; in experiment [8], 103%; in experiment [9], 109%.

As to `CCOc1ccc(NC(=S)N2CCC(CCCC3CCN(C(=S)Nc4ccc(OCC)cc4)CC3)CC2)cc1`, the growth is 84% in experiment [1]; 87.7% in experiment [2]; 80.3% in experiment [3]; 96% in experiment [4]; 95.1% in experiment [5]; 99% in [6]. Moreover, the growth in experiment [7] was 42.2%; in experiment [8] it was 95.5%; in experiment [9], 94.9%.

`CC(=O)Oc1c(Cl)cccc1-c1ccccc1`: the growth in experiment [1] is 108%; in experiment [2] it was 98.1%; in experiment [3], 103%; in [4] it was 98.9%; in [5] it was 90%; in [6], 89.5%. The figures for the growth in experiment [7], in experiment [8] and in experiment [9] were 101%, 103% and 112%, respectively.

As to `Cc1nc(O)cc(=O)[nH]1`, the growth in experiment [1] was 119%; in [2], 108%; in [3], 97.1%; in experiment [4], 109%; in experiment [5], 118%; in [6] it was 97%. Moreover, the results for the growth in [7], in experiment [8] and in [9] were 109%, 108% and 110%, respectively.
